Results from PubChem BioAssay AID588591 (National Center for Advancing Translational Sciences (NCATS), 2011).
“And” between values parts separate entries of the source, which are not always exact repeats. Identical values can stand only once. Hit rate of the full screen: of about 390,000 compounds, about 4,700 (1.2%) were called active. About 4% were inconclusive and are not listed. Calls come from the whole dose curve; as a rule, active = well fitted inhibition curve with a large enough effect; inconclusive = small, poorly fitted or top-dose-only effect, or another doubt; inactive = no such curve, though single readings can be large or run the other way. The list comes from a sample in which actives are over-represented; it also holds similar structures and randomly drawn compounds. Where a call stands in place of a potency, no number is given. Some compounds were tested as several samples or in several runs, with calls that do not always agree.

biological target: DNA polymerase eta (Homo sapiens) (UniProt Q9Y253); assay: qHTS for Inhibitors of Polymerase Eta; details: recombinant Pol eta, fluorescent DNA replication assay; series mostly up to 114 µM
Procedure, shortened: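 Pol eta (10 nM) was preincubated with compounds for 15 min at room temperature, after which fluorescent replication substrate (50 nM final) was added to start the reaction. Fluorescence was read kinetically at 0 and 10 min.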
Potency is the fitted concentration of half-maximal effect.

Chain of DNA polymerase eta (Homo sapiens) (Q9Y253 whole entry, looked up): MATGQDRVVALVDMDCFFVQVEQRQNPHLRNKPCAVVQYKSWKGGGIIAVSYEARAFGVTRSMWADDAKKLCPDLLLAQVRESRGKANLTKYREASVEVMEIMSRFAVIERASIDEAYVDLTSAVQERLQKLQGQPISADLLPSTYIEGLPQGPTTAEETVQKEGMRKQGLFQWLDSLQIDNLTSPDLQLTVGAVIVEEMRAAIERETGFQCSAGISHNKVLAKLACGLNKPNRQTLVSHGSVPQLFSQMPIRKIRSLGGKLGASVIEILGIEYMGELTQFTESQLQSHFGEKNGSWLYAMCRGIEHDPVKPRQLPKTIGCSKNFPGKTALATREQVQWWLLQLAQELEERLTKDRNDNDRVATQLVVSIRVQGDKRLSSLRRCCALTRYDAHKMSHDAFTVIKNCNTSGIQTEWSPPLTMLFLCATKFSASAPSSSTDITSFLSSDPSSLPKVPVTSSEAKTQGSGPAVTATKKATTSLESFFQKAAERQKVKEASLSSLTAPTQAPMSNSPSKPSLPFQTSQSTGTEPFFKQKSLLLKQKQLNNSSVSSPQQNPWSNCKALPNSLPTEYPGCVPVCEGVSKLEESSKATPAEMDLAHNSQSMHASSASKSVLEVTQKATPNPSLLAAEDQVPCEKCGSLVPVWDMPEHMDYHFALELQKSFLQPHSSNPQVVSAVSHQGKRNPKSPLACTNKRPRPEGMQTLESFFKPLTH

Compound	Potency
Cc1ccc(NC(=O)Nc2sc3nc4n(c(=O)c3c2C)CCC(C)CC4)c(Cl)c1 (centres undefined)	inactive
Cn1c(N)c(C(=O)COC(=O)c2ccccc2NCc2ccco2)c(=O)n(C)c1=O	inactive
O=C(Nc1ccc(S(=O)(=O)Nc2nccs2)cc1)c1cc(-c2ccncc2)nc2ccccc12	12.6 µM (active)
CC(C)(CNC(=O)c1ccc(Cl)c(S(=O)(=O)N2CCc3ccccc3C2)c1)N1CCOCC1	inactive
CN(c1ccccc1)S(=O)(=O)c1ccc(Cl)c(C(=O)OCC(=O)NCc2ccco2)c1	31.6 µM (active)
CC(=O)Nc1ccc(C(=O)OCC(=O)Nc2ccc([N+](=O)[O-])cc2C(F)(F)F)cc1	inactive
CCOc1ccc(Nc2nc(Cc3nnc(SCC(=O)NC4CCCC4)n3C)cs2)cc1	inactive
CCOC(=O)N1CCc2c(sc3c2c(=O)n(Cc2ccccc2)c(=O)n3CC(=O)Nc2cccc(C)c2)C1	inactive
CCC1(C)CC(=O)NC1=O (centres undefined)	inactive
CC(C)(C)OC(=O)N1CCC(c2c(C(=O)N3CCc4ccccc4C3)cnn2-c2ccc(F)cc2)CC1	inactive
C#Cc1ccc([C@@H]2C=C(C(=O)O)O[C@H](OCCCCO)C2)cc1	20 µM (active)
CCc1nc2cccnc2n1-c1ccc(CC(=O)Nc2c(C)cccc2C)cc1	inactive
O=C(CSCc1ccc([N+](=O)[O-])cc1)NCCSCc1ccccc1	inactive
COc1ccc2c(c1)c(N1CCCC1=O)c(C(=O)Nc1ccc(OC)c(Cl)c1)n2C	inactive
Cc1nc2nc(SCC(=O)NC3CCC(C)CC3)nn2c(C)c1Cc1ccccc1Cl (centres undefined)	inactive
COc1ccc(Cn2ccnc2SCC(=O)NCc2ccco2)cc1	inactive
O=c1c2ccccc2n(Cc2cccc(Cl)c2)c(=O)n1Cc1ccccc1	inactive
COC(=O)c1ccc(NC(=O)c2cccc3c2C(=O)N(C2CCCCC2)C3)cc1	inactive
Cc1ccc(S(=O)(=O)N2[C@@H](c3ccccc3F)C(C(=O)O)=CC[C@H]2c2ccc(Cl)cc2)cc1	inactive
COc1ccc(Cl)cc1NC(=O)CCS(=O)(=O)c1ccc(Br)cc1	20 µM (active)
Cc1ccc(N(CC(=O)NCc2ccc(Cl)cc2)S(=O)(=O)N(C)C)cc1	inactive
Cc1ccc(-c2cc(N)n(Cc3cccc(Cl)c3)n2)cc1	inactive
O=C(COC(=O)CCC(=O)c1cccs1)NCc1ccco1	7.08 µM (active)
COc1ccccc1CNC(=O)c1ccccc1NC(=O)c1nsc2ccccc12	inactive

Compound	Potency
Cc1ccc(CN2CCc3nc(N4CCN(C)CC4)ncc3C2)cc1	inactive
O=C(O)c1cccc2c1C(=O)N(C1CCCC1)C2	inactive
O=C(CN1C(=O)c2cccc3cccc1c23)Nc1ccccc1	50.1 µM (active)
Cc1cccc(NC(=O)CSc2nc(-c3ccco3)cc(C(F)(F)F)n2)c1C	inactive
COc1ccccc1CNC(=O)c1ccc(CS(=O)c2ccccc2Cl)o1 (centres undefined)	inactive
COc1ccccc1C(=O)OCC(=O)NCCNC(=O)COC(=O)c1ccccc1OC	inactive
CCN(CC)CCOc1ccc2c(c1)C(=NNC(=O)c1ccccn1)c1cc(OCCN(CC)CC)ccc1-2	22.4 µM (active)
CC(=O)Nc1ccc(NC(=O)C2CCCN(S(=O)(=O)c3ccc4c(c3)CCCC(=O)N4)C2)cc1 (centres undefined)	inactive
O=C(c1ccc2c(c1)N(Cc1ccc(Cl)cc1)C(=O)c1ccccc1S2(=O)=O)N1CCCCC1	inactive
Cc1ccc(NC(=O)CSc2nc3c([nH]c4ccccc43)c(=O)n2-c2ccccc2)cc1Cl	inactive
O=C(CCc1ccccc1)NCc1ccc2c(c1)CCN2C(=O)c1ccccc1	inactive
COc1ccc(/C=C/C(=O)c2cc(Br)ccc(=O)c2O)cc1	31.6 µM (active)
COCCCn1c(Cc2csc(Nc3cccc(Cl)c3)n2)nnc1SCC(=O)OC1CCCCC1	7.94 µM (active)
CCN(C(=O)c1sc2cc(OC)ccc2c1Cl)c1ccccc1	inactive
O=C(CSc1nnc(-c2ccncc2)n1-c1ccccc1)Nc1ccc(Cl)c(Cl)c1	inactive
CCN(C(=O)COC(=O)/C=C/c1nc2ccccc2s1)C1CCS(=O)(=O)C1 (centres undefined)	inactive
COc1ccccc1CNC(=O)c1ccc(-n2c(C)cc3c2CCCC3)cc1	inactive
NC(=O)CSc1nnc(NC(=O)c2ccc(Br)o2)s1	20 µM (active)
Cc1cccc(C)c1-n1ncc(C(=O)NCCCN2CCCCC2)c1C1CCN(C(=O)OC(C)(C)C)CC1	inactive
Cc1ccc(C)c(NS(=O)(=O)c2ccc(OCC(=O)NCc3cccnc3)cc2)c1	inactive
CCOc1ccccc1C(=O)NCC(c1ccc(N(C)C)cc1)N1CCCC1 (centres undefined)	inactive
COC(=O)c1ccc(NC(=O)c2cnn(-c3ccc(Cl)cc3)c2C2CCN(C(=O)OC(C)(C)C)CC2)cc1	inactive
COc1ccc(-c2nc3c(c(SCC(=O)Nc4ccc(C(=O)O)cc4)n2)Cc2ccccc2O3)cc1	7.94 µM (active)
CCOc1ccc(NC(=O)c2cc3c(=O)n(Cc4cccs4)ccc3nc2C)cc1	inactive

Compound	Potency
CCSc1nnc2c(n1)OC(c1ccc(OCC(=O)O)cc1)Nc1ccccc1-2 (centres undefined)	inactive
Cc1ccc(-c2nn(CCC(=O)Nc3ccc(OC(F)(F)F)cc3)c(=O)c3ccccc23)cc1	inactive
COc1ccc(Cl)cc1NC(=O)CN(C)Cc1ccc(OC)c(OC)c1	inactive
CCCc1cc(-c2n[nH]c(=S)n2CC)c2ccccc2n1	inactive
O=C(CC1CCCCC1)NCc1ccco1	inactive
CCCCN(CC)CCCNC(=O)Cn1ncc2c([nH]c3ccc(C)cc32)c1=O	inactive
CC(C)c1ccc(C2C(C(=O)c3ccco3)=C(O)C(=O)N2CC2CCCO2)cc1 (centres undefined)	inactive
CCCNC(=O)c1ccc2c(c1)ncn2-c1ccc(C)cc1C	inactive
O=C(COC(=O)c1ccc(Br)o1)NC12CC3CC(CC(C3)C1)C2	inactive
CN(Cc1ccccc1)S(=O)(=O)c1ccc(F)c(C(=O)Nc2cccc(Cl)c2Cl)c1	inactive
N#C/C(=C\c1ccc(O)c(O)c1)C(=O)NCc1ccccc1	inactive and 11.2 µM (active)
Cc1ccc(S(=O)(=O)/N=C2\C=C(NS(=O)(=O)c3ccc(C)cc3)C(=O)c3ccccc32)cc1	79.4 µM (active)
Cc1c(Cl)cccc1NC(=O)N1CCN(C(=O)c2nsc3ccccc23)CC1	inactive
Cc1ccc(/C=C/C(=O)Nc2ccc([N+](=O)[O-])c(NC(=O)/C=C/c3ccc(C)o3)c2)o1	8.91 µM (active)
Cc1cc(=O)c2cc(C(=O)Nc3cccc(C)c3C)ccc2[nH]1	inactive
CCc1ccccc1NC(=O)c1sc2nc3c(cc2c1N)CN(Cc1ccccc1)CC3	inactive
CC1CCN(C(=O)CCc2nnc3ccc(NCc4ccco4)nn23)CC1	inactive
Cc1ccc(-c2cn3c(n2)sc2cc(C(=O)NCc4cccs4)ccc23)c(C)c1	inactive
COc1ccc(C(=O)Nc2nc(-c3ccc(OC)cc3)c(-c3ccc([N+](=O)[O-])cc3)s2)cc1	79.4 µM (active)
CCOC(=O)c1ccc(CN(Cc2ccccc2)S(=O)(=O)c2ccc(Cl)cc2)cc1	inactive
COc1ccc(CCNC(=O)c2cn(C)c3ccc(S(=O)(=O)N(C)C4CCCCC4)cc3c2=O)cc1OC	inactive
COc1ccc2oc(=O)c(-c3cn4c(n3)sc3cc(OC)ccc34)cc2c1	inactive
CC(=O)N(C1=C(Cl)C(=O)c2ccccc2C1=O)c1ccc(C(=O)O)cc1	20 µM (active)
Cc1ccc(F)cc1NC(=O)CCSc1nc(-c2ccco2)cc(C(F)(F)F)n1	inactive

Compound	Potency
Cc1nc2ccn(Cc3cccnc3)c(=O)c2cc1C(=O)N1CCN(c2ccccc2F)CC1	inactive
CCCCN1CC(c2nc3ccccc3n2CCCCOc2ccc(C)cc2C)CC1=O (centres undefined)	inactive
CC(=O)c1sc(N2C(=O)c3oc4ccccc4c(=O)c3C2c2ccc(C)cc2)nc1C (centres undefined)	inactive
COc1ccc(Cn2ccc3nc(C)c(C(=O)Nc4ccc(C)c(F)c4)cc3c2=O)cc1	inactive
O=C(NCCCO)C(=O)Nc1c2c(nn1-c1ccccc1)CSC2	inactive
COc1cccc(NC(=O)c2ccc3nc(CCc4ccccc4)oc3c2)c1	inactive
Cc1cccc2c1-c1sc(C(=O)Nc3ccc(F)cc3F)cc1CO2	inactive
Cc1cc(/C=N/Nc2ccc([N+](=O)[O-])cn2)c(C)n1-c1cccc(C(=O)O)c1	22.4 µM (active)
CC(C)C[C@H](NC(=O)[C@H](O)[C@H](N)Cc1ccccc1)C(=O)O	inactive
O=c1nc2s/c(=C\c3ccco3)c(=O)n2nc1Cc1ccccc1	17.8 µM (active)
Cc1ccccc1N1CC(C(=O)Nc2nnc(SCCC3OCCO3)s2)CC1=O (centres undefined)	20 µM (active)
Cc1nc2nc(SCC(=O)N(Cc3ccccc3)C(C)C)nn2c(C)c1Cc1ccccc1Cl	inactive
COc1ccc(Cl)cc1NC(=O)CSc1nc2ccccc2c2nc(-c3ccccc3)nn12	inactive
Cc1ccc(S(=O)(=O)N2CCC(C(=O)Nc3cc(C)ccc3C)CC2)cc1	inactive
CCOc1ccc(C2C(C(=O)Nc3ccc(Cl)cc3)=C(C)Nc3nc(C(F)(F)F)nn32)cc1 (centres undefined)	inactive
COc1ccc(NC(=O)c2sc3nc[nH]c(=O)c3c2C)cc1	inactive
CCCCN(C)c1nnc(NC(=O)Nc2ccc(Br)c(C)c2)s1	inactive
O=C1COc2c1ccc(O)c2O	22.4 µM (active)
Cc1cc(=O)[nH]c(SCc2ccc(Cl)cc2)n1	inactive
O=C(c1cccs1)c1cn(CCOc2ccc(Cl)cc2)c2ccccc12	inactive
Cc1cccc(-n2ncc(C(=O)N3CCc4ccccc4C3)c2C2CCN(C(=O)OC(C)(C)C)CC2)c1	inactive
O=C(Nc1cc(C(F)(F)F)ccc1Cl)c1cc2nc(-c3ccc4c(c3)OCO4)cc(C(F)(F)F)n2n1	inactive
